# Screens deposited in PubChem BioAssay by National Center for Advancing Translational Sciences (NCATS).
# CHX counter: counter-screen for Shiga toxin inhibitors: cycloheximide protein synthesis inhibition | max response, % | cell reporter, cycloheximide protein synthesis inhibition counterscreen | actives 12% (n = 300,000); in the data active means max response mostly above about 13%, no sharp cut-off; inactive means mostly below about 14%; further: read at 38.3 µM for the half of the compounds with a filed dose; 0% is about no effect
# Pf growth 48h: inhibits P. falciparum growth in the first generation, 48 h; actives 5.9% (n = 310,000); P. falciparum luciferase growth in erythrocytes, 48 h; AID 504832; Potency, µM (series often up to 28.7 µM), inactives show at the highest dose activity change, negative = inhibition, hits mostly inhibitors; further: potency means the concentration at half of the fitted maximal effect; on the % scale 0 is the no-effect control and ±100 the full control effect
#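 Erythrocytes infected with P. falciparum carrying an integrated firefly luciferase reporter (2% hematocrit, 0.1% parasitemia final) were exposed to compounds in RPMI 1640 with 0.5% Albumax at 37 C, 5% CO2. Growth inhibition was scored as reduced luminescence.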
# Pf growth 96h: P. falciparum growth inhibition at 96 hour, primary screen for plastid delayed-death inhibitors | P. falciparum luciferase reporter growth, 96 h | Potency, µM (series often up to 28.7 µM), for inactives: at the top dose activity change, negative = inhibition, hits mostly inhibitors | actives 6.9% (n = 320,000); further: potency means the concentration at half of the fitted maximal effect; on the % scale 0 is the no-effect control and ±100 the full control effect
#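 Erythrocytes infected with luciferase-expressing P. falciparum were dispensed at 2% hematocrit and 0.05% parasitemia (final), then incubated with compounds 96 hours at 37 C in 5% CO2. Luminescence after detection reagent addition reported growth.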
# HCMV antiviral: human cytomegalovirus inhibition; HFF cells, HCMV-luciferase reporter, 72 h; hits give low values; activity change, negative = inhibition, % at 57.5 µM; actives 4.5% (n = 410,000); AID 1259415; in the data active means activity change below about -60%; inconclusive means no clear call, values can overlap the other calls; inactive means above about -39%; further: on the % scale 0 is the no-effect control and ±100 the full control effect
#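 Steps: HFFs plated, 16 h 37C; compounds added; HCMV-luciferase added to MOI 1 PFU/cell; 72 h 37C; OneGlo reagent, 5 min room temperature; luminescence read, normalized to controls.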
# Shiga toxin inh: Shiga toxin inhibition; inhibition, % at 38.7 µM; Vero cells, Shiga toxin protein synthesis inhibition reporter; actives 9.2% (n = 290,000); in the data active means inhibition mostly above about 28%, no sharp cut-off; inactive means mostly below about 43%; further: 0% is about no effect
# * hit, by the source's call; ? = inconclusive; nt = not tested or not shown; + = active, no number. An excerpt weighted towards active compounds, which were near 20% of everything screened. Unless noted, the call rests on the fitted dose curve; in most records, active means well fitted inhibition curve with a large enough effect; inconclusive means small, poorly fitted or top-dose-only effect, or another doubt; inactive means no such curve, though single readings can be large or run the other way.
SMILES,CHX counter,Pf growth 48h,Pf growth 96h,HCMV antiviral,Shiga toxin inh
COc1ccc(-c2nnc(SCC(=O)c3cccs3)o2)cc1,29.3*,144.9%,19.1%,53.3,94.8*
CCOc1ccc(CNS(=O)(=O)c2c(C(=O)N3CCCCCC3)c(C)n(C)c2C)cc1OC,nt,nt,nt,-12.2,nt
C/C(=N\NC(=O)CN(c1ccccc1)S(=O)(=O)c1ccccc1[N+](=O)[O-])C(C)(C)C,-2.3,?,11.7µM*,-62.9*,-12.2
COC(=O)C1=C(C)C(c2ccc(OC)cc2OC)NC(=O)N1 (stereo not drawn),-4.3,8.8%,-14.2%,-5.2,22.2
O=C(Nc1ccc(CN2CCS(=O)(=O)CC2)cc1)c1ccccc1,-0.9,3.7%,0.5%,-29.7,2.2
O=C(O)c1ccccc1C(=O)Nc1ccc(-n2ccc(C(F)(F)F)n2)cc1,-1.7,1.8%,-2.3%,-0.2,1.6
COc1ccc(-n2c(CCc3ccccc3)nnc2SCC(=O)c2ccc(Cl)cc2)cc1,3.5,13.1µM*,?,26.9,10.2
NC(=O)c1ccc(Nc2nnc(-c3ccc(O)cc3)c3ccccc23)cc1,1.1,-9.8%,38.0%,?,16.5
COc1ccc(C(=O)Nc2cc3c(cc2OC)CCCC3)cc1Br,-2.7,-10.6%,?,-17.5,-1.6
Cc1c(C(=O)Nc2nnc(C3CC3)s2)oc2ccccc12,nt,281.5%,176.6%,-0.7,nt
CCn1nnc2cc(C(=O)Nc3ccc(Cl)cc3C)ccc21,nt,nt,nt,5.3,nt
CCOC(=O)C1(C(C)(C)CC)CC(CSc2nc3ccccc3[nH]2)OC1=O (stereo not drawn),-1.7,8.28µM*,-22.0%,-11.4,1.9
CC(C)CCNC(=O)c1ccc2c(c1)ncn2C1CCCCC1,19.2,?,?,36.6,42.0*
COc1cc2c(cc1OC)-c1cc(Nc3ccc4c(c3)OCCO4)nc(=O)n1CC2,66.9*,98.4%,33.2%,-33.8,78.3*
Cc1csc(NC(=O)Cc2coc3cc(C)c(C(C)C)cc23)n1,-2.1,nt,5.3%,-88.9*,-10.9
Cn1nnc(NC(=S)NC(=O)c2cc(Cl)ccc2Cl)n1,-1.0,8.28µM*,4.15µM*,+,15.4
CN1CCN(c2ccc(CNS(=O)(=O)c3ccc(Cl)cc3)cc2)CC1,-1.9,-7.9%,4.6%,41.3,-13.1
Cc1ccc(C(=O)N/N=C/c2cccnc2)cc1Cl,nt,nt,nt,-31.3,nt
COCCn1c(-c2cccc([N+](=O)[O-])c2)nc2c1c(=O)[nH]c(=O)n2Cc1ccccc1,1.0,?,11.7µM*,-87.3*,-6.4
C[C@H](CO)N1C[C@H](C)[C@@H](CN(C)Cc2ccncc2)Oc2c(NC(=O)Cc3ccccc3)cccc2C1=O,nt,nt,nt,11.5,nt
CCCCN(C)C(=O)Cn1nc(-c2ccc(Cl)cc2)ccc1=O,-1.0,-12.7%,-15.8%,-32.4,-10.1
O=C(O)c1ccccc1-c1cn2cc(Cl)ccc2n1,0.9,137.7%,228.6%,4.6,10.9
COc1ccc(C2c3[nH]c4ccccc4c3C[C@H]3C(=O)N(c4ccccc4C(=O)N4CCC[C@H]4C(=O)O)C(=O)N23)cc1 (stereo partly drawn),6.7,9.28µM*,?,16.6,-3.7
Cc1cccc(C(=O)O/N=C2\CCS(=O)(=O)c3sccc32)c1,16.3,?,?,31.2,-4.9
CCOC(=O)c1sc(NC(=O)Nc2cccc(Cl)c2)cc1C,62.2*,-80.6%,?,-95.2*,107.8*
SMILES,CHX counter,Pf growth 48h,Pf growth 96h,HCMV antiviral,Shiga toxin inh
COc1ccc(CNC(=O)CN2C(=O)NC3(CCCCCCC3)C2=O)cc1,nt,nt,nt,-6.4,nt
O=C(COc1ccc(Br)cc1CNC1CCCC1)Nc1ccccc1,-0.8,13.1µM*,-19.6%,29.5,-14.1
CC[C@]12c3[nH]c4ccc(Cl)cc4c3CCN1C(=O)[C@@H](CC(=O)NCC13CC4CC(CC(C4)C1)C3)C[C@@H]2C(=O)N1CCN(C(=O)c2ccco2)CC1,nt,nt,nt,-106.1*,nt
CN(C)C(=O)c1cc(C(=O)c2ccc(F)cc2C(F)(F)F)c[nH]1,3.8,19.3%,7.3%,-19.8,17.7
N=c1oc2ccccc2cc1C(=O)NC1CCCCCC1,56.5*,?,45.1%,45.3,123.0*
Nc1c(C(=O)Nc2ccc(F)cc2)nnn1-c1cccc(C(F)(F)F)c1,15.0*,13.6%,9.28µM*,?,20.7
CC1CCCCN1C(=O)CSc1nnc2c(n1)[nH]c1ccc(F)cc12 (stereo not drawn),-2.3,?,-5.1%,-37.9,-3.5
COc1ccc(NC(=O)Cn2c(=O)n(-c3ccc(C)cc3)c(=O)c3c2cnn3C)cc1,nt,nt,nt,27.9,nt
COc1cc(C(C)=O)ccc1Oc1ncnc2c1cnn2-c1ccc(C)c(C)c1,32.2*,?,?,14.1,62.8*
O=C(Nc1ccc(Br)cc1)c1ccc2c(c1)OCO2,38.4*,122.7%,101.7%,58.8,162.1*
O=C(C[n+]1ccc(C(=O)NCc2ccccc2)cc1)c1ccc2c(c1)OCCO2,-1.5,5.6%,12.4%,-9.8,-19.0
CN(C)CCN1C(=O)C2C(C(=O)Nc3cc(Cl)cc(Cl)c3)C3C=CC2(O3)C1C(=O)NC1CCCCC1 (stereo not drawn),-7.1,?,?,?,23.5
O=C(Nc1ccccc1)c1ccc2c(c1)OCCO2,41.3*,48.8%,34.5%,21.2,70.0*
Cc1cccc(NC(=O)C(NS(=O)(=O)c2ccc3c(c2)CCC(=O)N3)c2ccccc2)n1 (stereo not drawn),-1.8,-5.2%,10.4µM*,0.6,14.7
CC(=O)Oc1ccc2ccccc2c1C(NC(=O)Cc1ccccc1)c1ccccc1 (stereo not drawn),8.1,4.15µM*,?,-11.4,1.1
Cc1ccccc1C(=O)Nc1ccc(-c2nc3ccc(C(=O)c4ccccc4)cc3[nH]2)cc1,19.1,8.28µM*,?,?,16.9
COc1ccc(Cn2nnnc2CN(Cc2cc3cccc(C)c3[nH]c2=O)C2CCCC2)cc1,1.1,10.4µM*,24.3%,-37.9,-0.3
COc1ccc(CCNC(=O)C(=O)c2c(C)[nH]c3ccccc23)cc1,-7.4,-5.0%,?,-8.0,-5.2
CC(C)C[C@@H](NC(=O)[C@@H](Cc1ccccc1)NC(=O)c1cnccn1)B(O)O,nt,0.12µM*,0.0338µM*,nt,nt
COc1ccc(OC)c(CN2CCCC(C(=O)c3ccccc3SC)C2)c1 (stereo not drawn),0.6,?,0.0%,-62.7*,9.1
Cc1ccc(C)c(N(CC(=O)NC2CCCC2)C(=O)CCC(=O)Nc2cc(C)on2)c1,-2.9,-15.7%,12.7%,-10.6,-4.4
O=C(O)c1ccccc1-c1csc(-c2ccccc2)n1,23.3*,37.6%,49.1%,5.6,79.0*
O=C(NC1CCCC1)c1ccc2c(c1)N(Cc1ccccc1)CCS2,-1.2,?,10.4µM*,-7.9,-4.9
CC(C)NC(=O)CCS(=O)(=O)c1ccc(Br)s1,16.8,38.3%,0.465µM*,7.9,32.0
O=C(c1ccc([N+](=O)[O-])cc1)N(Cc1ccco1)c1ccccn1,nt,nt,nt,3.9,nt
Cc1ccc(NC(=O)c2cc(C)n(-c3ccccc3)c2C)cc1,26.4*,-74.3%,-98.7%,-93.0*,25.1
CCOc1ccc(CCNC(=O)c2ccc(Cl)c(S(=O)(=O)N3CCOCC3)c2)cc1OCC,nt,11.7µM*,?,-24.6,nt
Cc1ccccc1Cn1c(CN2CCCC(C)C2)nc2c1c(=O)n(C)c(=O)n2C (stereo not drawn),nt,nt,nt,10.0,nt
